Results taken from PubChem BioAssay (NCATS).
Values joined by “and” are separate entries in the source; they are usually repeats but may differ in a detail not shown here. Identical values can stand only once. Results filed as inconclusive are left out. Active and inactive are the calls of the source. Unless noted, the call rests on the fitted dose curve; in most records, active means well fitted curve in the direction sought with a large enough effect; inconclusive means small, poorly fitted or top-dose-only effect, or another doubt; inactive means no such curve, though single readings can be large; an effect the other way counts as inactive or inconclusive.

Key:
[1] = molecular target: alpha-glucosidase (Oryza sativa, rice) (UniProt Q653V4); test: Counterscreen for Glucocerebrosidase Inhibitors: qHTS Assay for Rice alpha-Glucosidase at pH 5.0 (AID 997);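 further: 0% = full activity with enzyme and -100% = basal without enzyme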
Method in brief: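 Rice alpha-glucosidase (4 nM final) with 400 uM 4-methylumbelliferyl-alpha-D-glucopyranoside in citrate buffer pH 5.0, 20 min at room temperature, stopped at pH 10; fluorescence 365/440 nm, compounds 0.7 nM–77 uM, AC50 from Hill fits.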

[2] = Validation of Assay for Modulators of Lamin A Splicing (AID 1459; active means well fitted curve in the direction sought with a large enough effect in the signal ratio; the % refers to the signal ratio;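 further: cells exposed to compound for two days before reading; 0% is about no effect; ratio rise marks activators and ratio drop marks inhibitors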)
Method in brief: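 Splicing correction read as GFP (500-530 nm) over DsRed2 (575-640 nm) object intensity after 48 h compound exposure of reporter HeLa S3 clones (600 cells/well, 2% FBS medium); ancitabine and cycloheximide titrations, 0.5% DMSO as vehicle.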

[3] = qHTS Assay for Lipid Storage Modulators (AID 1519; calls by dose curve; on activity change, negative = inhibition: on the % scale 0 is the no-effect control and ±100 the full control effect); conditions: Drosophila S3 cells, BODIPY lipid droplet/cell ratio, laser cytometry, cells loaded with oleic acid; for activity change, negative = inhibition: at 57.5 µM (top of the series)
Method in brief: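 Cells seeded at 5,000 per well were treated with compounds over a concentration series and loaded with oleic acid (400 uM, as added). Lipid droplet fluorescence (488 nm excitation, 500-530 nm channel) was read by laser-scanning cytometry and normalized to 20 uM Triacsin C.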

[4] = molecular target: DNA repair nuclease/redox regulator APEX1 (Homo sapiens) (UniProt P27695); test: qHTS Validation Assay for Inhibitors of the Human Apurinic/apyrimidinic Endonuclease 1 (APE1) (AID 1705; further: potency means the concentration at half of the fitted maximal effect;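 on activity change, negative = inhibition: TAMRA fluorescence gain over two minutes as APE1 cuts a quenched THF abasic duplex; on the % scale 0 is the no-effect control and ±100 the full control effect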)
DNA repair nuclease/redox regulator APEX1 (Homo sapiens), sequence (P27695 whole entry, looked up): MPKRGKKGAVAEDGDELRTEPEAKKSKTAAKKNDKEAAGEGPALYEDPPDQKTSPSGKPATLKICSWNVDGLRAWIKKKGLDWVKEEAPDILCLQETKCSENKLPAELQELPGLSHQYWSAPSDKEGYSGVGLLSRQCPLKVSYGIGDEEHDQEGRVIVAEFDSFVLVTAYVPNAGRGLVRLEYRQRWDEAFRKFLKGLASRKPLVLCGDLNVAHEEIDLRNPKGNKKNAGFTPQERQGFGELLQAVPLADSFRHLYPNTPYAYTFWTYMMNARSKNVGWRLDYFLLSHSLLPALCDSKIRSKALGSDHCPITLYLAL
Method in brief: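 Activity read as rising fluorescence (598 nm emission, 525 nm excitation) from incision of a TAMRA/BHQ-2 duplex carrying a THF abasic site (50 nM). Compound and enzyme sat 15 min at RT before substrate start; signal change between first and third 60-s reads.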

[5] = Counterscreen for APE1 Inhibitors: Fluorescent Dye Displacement Validation Assay (AID 1707);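 further: plate controls were ThO with dsDNA and no compound for no effect and ThO without dsDNA for full effect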
Method in brief: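 Assay buffer: Tris-HCl pH7.5 with 50mM NaCl, 2 mM MgCl2, 0.01% Tween-20. Dye 250 nM, duplex 50 nM final. Readout: decrease in ThO endpoint fluorescence, 480 nm excitation, 540 nm emission.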

[6] = qHTS for differential inhibitors of proliferation of Plasmodium falciparum line D10 (AID 1877);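 further: parasites grown with compound for 72 h before DNA staining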; further: potency means the concentration at half of the fitted maximal effect;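 on activity change, negative = inhibition: plate controls were vehicle wells for no effect and reference inhibitor wells for full effect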
[7] = qHTS for differential inhibitors of proliferation of Plasmodium falciparum line Dd2 (AID 1882); conditions: Potency: Plasmodium falciparum Dd2 proliferation inhibition;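 further: plate controls were DMSO vehicle for no effect and 0.29 µM artemisinin for full effect; nearly all actives have a fitted effect of over 65% in size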
Method in brief: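 Dd2-infected erythrocytes (0.3% parasitemia, 2.5% hematocrit final) incubated with compound 72 h at 37 C, 5% CO2; lysed with saponin/Triton buffer containing SYBR Green I, incubated overnight in the dark, then read by fluorescence (485/535 nm). Normalized to 0.29 uM artemisinin and DMSO.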

[8] = qHTS for differential inhibitors of proliferation of Plasmodium falciparum line W2 (AID 1883); conditions: Potency: Plasmodium falciparum W2 proliferation inhibition;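 further: parasites grown with compound for 72 h before lysis and staining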; further: potency means the concentration at half of the fitted maximal effect;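 on activity change, negative = inhibition: 0% = vehicle wells and -100% = control inhibitor wells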
[9] = qHTS for differential inhibitors of proliferation of Plasmodium falciparum line HB3 (AID 1886); conditions: Potency: Plasmodium falciparum HB3 proliferation inhibition;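 further: parasites grown with compound for 72 h before SYBR Green readout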; further: potency means the concentration at half of the fitted maximal effect;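 on activity change, negative = inhibition: plate controls were vehicle for no effect and reference inhibitor for full effect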
[10] = molecular target: Ferritin light chain (Equus caballus) (UniProt P02791); test: qHTS Validation Assay for Identification of Novel General Anesthetics (AID 2323); further: on the % scale 0 is the no-effect control and ±100 the full control effect
Ferritin light chain (Equus caballus), sequence (P02791 2-175 limits assumed): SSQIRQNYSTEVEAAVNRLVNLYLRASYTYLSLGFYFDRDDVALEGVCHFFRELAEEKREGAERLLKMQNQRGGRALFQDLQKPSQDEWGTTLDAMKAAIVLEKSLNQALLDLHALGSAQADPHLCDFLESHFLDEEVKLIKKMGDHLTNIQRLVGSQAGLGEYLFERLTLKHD
Method in brief: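 Competitive displacement of the profluorescent anesthetic 1-AMA (50% saturated, PBS) from 10 uM apoferritin, 10 min, room temperature. Activity is normalized 380/535 nm fluorescence; concentration-response fitted with a four-parameter Hill equation.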

[11] = molecular target: ATP-dependent DNA helicase Q1 (Homo sapiens) (UniProt P46063); test: qHTS Validation Assay for Inhibitors of RecQ-Like Dna Helicase 1 (RECQ1) (AID 2353);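 further: plate controls were DMSO vehicle for no effect and enzyme-free control for full effect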
ATP-dependent DNA helicase Q1 (Homo sapiens), sequence (P46063 whole entry, looked up): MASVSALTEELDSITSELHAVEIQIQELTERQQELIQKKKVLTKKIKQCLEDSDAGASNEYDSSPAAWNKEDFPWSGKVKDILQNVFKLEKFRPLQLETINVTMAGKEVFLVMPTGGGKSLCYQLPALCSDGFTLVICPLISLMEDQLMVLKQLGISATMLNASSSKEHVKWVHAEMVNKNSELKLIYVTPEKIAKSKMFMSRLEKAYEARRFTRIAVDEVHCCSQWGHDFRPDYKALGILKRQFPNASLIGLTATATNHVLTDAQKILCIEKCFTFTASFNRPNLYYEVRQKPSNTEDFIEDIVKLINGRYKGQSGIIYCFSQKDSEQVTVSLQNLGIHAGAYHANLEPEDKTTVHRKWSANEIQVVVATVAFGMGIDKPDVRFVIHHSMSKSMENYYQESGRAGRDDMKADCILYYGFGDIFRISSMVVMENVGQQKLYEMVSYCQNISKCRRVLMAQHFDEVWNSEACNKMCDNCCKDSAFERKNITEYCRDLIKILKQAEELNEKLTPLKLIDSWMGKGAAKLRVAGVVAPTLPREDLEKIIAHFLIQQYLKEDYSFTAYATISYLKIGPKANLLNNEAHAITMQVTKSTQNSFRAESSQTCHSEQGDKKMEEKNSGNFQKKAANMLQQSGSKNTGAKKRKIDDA
Method in brief: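 50 nM RECQ1T1 preincubated 15 min with compound in Tris pH 8.0 buffer with MgCl2, DTT, Tween-20 and 2.5 ug/ml poly(dI-dC); started with 200 nM TAMRA/BHQ-2 forked duplex and 2 mM ATP. Unwinding read as fluorescence (525/598 nm), two reads 2 h apart.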

[12] = molecular target: RecQ-like DNA helicase BLM (Homo sapiens) (UniProt P54132); test: qHTS Validation Assay for Inhibitors of Bloom's syndrome helicase (BLM) (AID 2364);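 further: plate controls were DMSO vehicle for no effect and enzyme-free control for full effect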
RecQ-like DNA helicase BLM (Homo sapiens), sequence (P54132 whole entry, looked up): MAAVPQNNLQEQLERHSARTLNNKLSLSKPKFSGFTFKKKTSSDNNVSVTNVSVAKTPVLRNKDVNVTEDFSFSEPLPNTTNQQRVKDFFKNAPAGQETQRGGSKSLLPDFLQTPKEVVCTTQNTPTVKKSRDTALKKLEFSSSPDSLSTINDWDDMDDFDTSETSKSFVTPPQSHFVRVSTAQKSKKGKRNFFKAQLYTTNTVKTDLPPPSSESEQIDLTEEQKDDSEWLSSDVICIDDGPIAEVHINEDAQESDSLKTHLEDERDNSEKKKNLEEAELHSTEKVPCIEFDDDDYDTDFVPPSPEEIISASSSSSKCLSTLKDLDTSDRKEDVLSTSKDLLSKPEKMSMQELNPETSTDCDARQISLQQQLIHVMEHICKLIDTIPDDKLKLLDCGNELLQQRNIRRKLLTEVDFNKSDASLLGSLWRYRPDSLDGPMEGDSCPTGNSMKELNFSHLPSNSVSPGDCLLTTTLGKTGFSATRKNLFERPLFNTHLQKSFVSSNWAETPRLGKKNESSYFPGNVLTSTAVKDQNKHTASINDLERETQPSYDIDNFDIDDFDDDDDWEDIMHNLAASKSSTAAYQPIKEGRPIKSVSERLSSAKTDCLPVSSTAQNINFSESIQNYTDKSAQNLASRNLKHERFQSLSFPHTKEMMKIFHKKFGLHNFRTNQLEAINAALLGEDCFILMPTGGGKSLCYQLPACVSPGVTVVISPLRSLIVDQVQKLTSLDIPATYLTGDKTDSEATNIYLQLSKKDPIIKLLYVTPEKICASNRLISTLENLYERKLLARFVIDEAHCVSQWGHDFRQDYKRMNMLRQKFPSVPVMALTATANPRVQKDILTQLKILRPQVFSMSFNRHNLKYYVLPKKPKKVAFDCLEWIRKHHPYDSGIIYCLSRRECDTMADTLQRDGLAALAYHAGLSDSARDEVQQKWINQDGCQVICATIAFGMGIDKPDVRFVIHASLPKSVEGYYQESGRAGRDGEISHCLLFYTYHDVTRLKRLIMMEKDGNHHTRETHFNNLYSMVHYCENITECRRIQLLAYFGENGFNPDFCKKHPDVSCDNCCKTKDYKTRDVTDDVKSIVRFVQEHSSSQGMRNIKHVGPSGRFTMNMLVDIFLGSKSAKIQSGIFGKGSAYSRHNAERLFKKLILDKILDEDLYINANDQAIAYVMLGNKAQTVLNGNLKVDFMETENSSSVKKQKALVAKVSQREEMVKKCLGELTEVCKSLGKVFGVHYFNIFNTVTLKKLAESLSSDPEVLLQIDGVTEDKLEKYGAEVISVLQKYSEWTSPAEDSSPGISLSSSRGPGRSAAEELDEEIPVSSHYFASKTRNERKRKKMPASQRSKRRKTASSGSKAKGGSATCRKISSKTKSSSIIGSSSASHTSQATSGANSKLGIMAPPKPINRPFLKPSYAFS
Method in brief: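 50 nM BLM preincubated 15 min at room temperature with compound in pH 8.0 Tris buffer containing 2.5 ug/ml poly(dI-dC); started with 200 nM TAMRA/BHQ-2 forked duplex and 2 mM ATP (final). Unwinding read as TAMRA fluorescence increase, two reads 2 h apart.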

[13] = qHTS for differential inhibitors of proliferation of Plasmodium falciparum line 7G8 (AID 1815);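 further: parasite growth measured after three days of incubation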; further: potency means the concentration at half of the fitted maximal effect;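 on activity change, negative = inhibition: plate controls were vehicle wells for no effect and reference inhibitor wells for full effect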
[14] = qHTS for differential inhibitors of proliferation of Plasmodium falciparum line GB4 (AID 1816); conditions: Potency: Plasmodium falciparum GB4 proliferation inhibition;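 further: parasite growth measured after 72 h incubation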; further: potency means the concentration at half of the fitted maximal effect;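 on activity change, negative = inhibition: 0% = vehicle DMSO and -100% = reference inhibitor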
[15] = qHTS Assay for Modulators of Human Peripheral Myelin Protein 22 (PMP22) Expression/Activity (AID 1967; active means well fitted curve in the direction sought with a large enough effect in the signal ratio; the % refers to the signal ratio;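 further: 0% = untreated cells and 100% end not stated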)
Method in brief: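 Readout is the corrected green/red luminescence ratio after 24 h compound exposure, normalised to untreated cells (0%). Engineered MSC80 mouse Schwann cells express green luciferase from the mouse Pmp22 promoter and red luciferase from EF-alpha as internal control.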

[16] = qHTS for differential inhibitors of proliferation of Plasmodium falciparum line 3D7 (AID 1876); further: potency means the concentration at half of the fitted maximal effect
[17] = molecular target: Endonuclease 4 (Escherichia coli (strain K12)) (UniProt P0A6C1); test: Counterscreen for APE1 Inhibitors: qHTS Validation Assay for Inhibitors of Endonuclease IV (AID 1708); further: on the % scale 0 is the no-effect control and ±100 the full control effect
Method in brief: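 E. coli EndoIV at 2 nM final, preincubated 15 min at room temperature with compound, then 50 nM TAMRA/BHQ-2 THF abasic-site duplex added. Buffer: 50 mM Tris-HCl pH 7.5, 50 mM NaCl, 2 mM MgCl2, 1 mM DTT, 0.01% Tween-20. Kinetic fluorescence increase, third minus first read.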

[18] = molecular target: Lysosomal alpha-glucosidase (Homo sapiens) (UniProt P10253); test: Confirmation of Inhibitors and Activators of Purified Human alpha-Glucosidase (AID 2115; active means well fitted curve in either direction with a large enough effect); conditions: purified human GAA enzyme activity
Method in brief: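 Purified human enzyme (4 nM) with 4-methylumbelliferyl-alpha-D-glucopyranoside (400 uM), compounds up to 77 uM, in citrate/phosphate buffer pH 5.0 with 0.005% Tween-20. After 20 min at RT, stopped at pH 10; fluorescence ex 365/em 440 nm; AC50 from Hill fits.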

[19] = measured here: cell count channel max response
[20] = measured here: lipid channel max response

COc1ccc(CCN(C)CCc2ccc(OC)c(OC)c2)cc1OC
inactive: outcome [1] | outcome [2] | activity change, negative = inhibition [3] -1.77% and -1.64% | Potency [4] | Potency [5] | Potency [6] | Potency [7] | Potency [9] | Potency [10] | Potency [11]
4.66% and 25.1%: max response [3, 20]
active: Potency [8] 14.1 µM
7.2% and 26.8%: max response [3, 19]

O=C(O)C1CCNCC1
10%: max response [3, 20]
11.3%: max response [3, 19]
inactive: outcome [1] | outcome [2] | activity change, negative = inhibition [3] -0.0209% | Potency [4] | Potency [5] | Potency [7] | Potency [10] | Potency [11] | Potency [12]

CCCC[C@@]1(C2CCCC2)Cc2cc(OCC(=O)O)c(Cl)c(Cl)c2C1=O
-23.6%: max response [3, 19]
-27%: max response [3, 20]
active: Potency [13] 8.91 µM | Potency [14] 12.6 µM | Potency [8] 10 µM
inactive: outcome [2] | activity change, negative = inhibition [3] -1.19% | Potency [4] | outcome [15] | Potency [10] | Potency [11]

CNc1cc(NS(=O)(=O)c2ccc(N)cc2)nc(NC)n1
-14.3%: max response [3, 20]
-14.7%: max response [3, 19]
inactive: outcome [1] | outcome [2] | activity change, negative = inhibition [3] 0.422% | Potency [4] | Potency [13] | Potency [14] | Potency [16] | Potency [6] | Potency [7] | Potency [8] | Potency [9] | outcome [15] | Potency [10] | Potency [11]

c1ccc(CN2CCC3(CCCc4ccccc43)CC2)cc1
-38%: max response [3, 19]
active: Potency [13] 5.01 µM | Potency [14] 5.62 µM | Potency [16] 10 µM | Potency [6] 12.6 µM | Potency [8] 4.47 µM | Potency [9] 7.94 µM
inactive: outcome [1] | outcome [2] | activity change, negative = inhibition [3] -2.7% | Potency [4] | Potency [17] | Potency [10] | Potency [11]
-39.4%: max response [3, 20]

NCCS(=O)O
inactive: outcome [1] | outcome [2] | activity change, negative = inhibition [3] -6.29% and 1.76% | Potency [4] | Potency [17] | Potency [13] | Potency [14] | Potency [16] | Potency [6] | Potency [7] | Potency [8] | Potency [9] | outcome [15] | Potency [10] | Potency [11]
-10.2% and 4.71%: max response [3, 19]
-16.1% and 6.07%: max response [3, 20]

N[C@@H](Cc1ccc(O)c(I)c1)C(=O)O
inactive: outcome [1] | outcome [2] | Potency [4] | Potency [5] | Potency [17] | Potency [13] | Potency [14] | Potency [16] | Potency [6] | Potency [7] | Potency [8] | Potency [9] | outcome [15] | Potency [10] | Potency [11]

OC[C@H]1NC[C@@H](O)[C@@H]1O
inactive: outcome [2] | Potency [4] | Potency [5] | Potency [17] | Potency [13] | Potency [14] | Potency [16] | Potency [6] | Potency [7] | Potency [8] | Potency [9] | outcome [15] | outcome [18] | Potency [10] | Potency [11] | Potency [12]

O=c1cc(O)cc(/C=C/c2ccc(O)c(O)c2)o1
inactive: outcome [2] | Potency [5] | Potency [17] | Potency [7] | Potency [10] | Potency [11]
active: Potency [4] 0.794 µM | Potency [13] 8.91 µM | Potency [14] 12.6 µM | Potency [6] 11.2 µM | Potency [8] 11.2 µM | Potency [9] 11.2 µM

Nc1ccc(N2C(=O)c3ccccc3C2=O)c(Cl)c1
inactive: outcome [1] | outcome [2] | Potency [4] | Potency [5] | Potency [17] | Potency [13] | Potency [14] | Potency [16] | Potency [6] | Potency [7] | Potency [9] | Potency [10] | Potency [11] | Potency [12]

N=C(N)c1ccc(N)cc1
inactive: outcome [1] | outcome [2] | Potency [4] | Potency [5] | Potency [17] | Potency [13] | Potency [16] | Potency [6] | Potency [9] | outcome [15] | Potency [10] | Potency [11] | Potency [12]
active: Potency [8] 14.1 µM

CNc1ncnc2c1ncn2[C@H]1C[C@H](OP(=O)(O)O)[C@@H](COP(=O)(O)O)O1
inactive: outcome [2] | Potency [4] | Potency [5] | Potency [13] | Potency [14] | Potency [16] | Potency [6] | Potency [7] | Potency [8] | Potency [9] | outcome [15] | Potency [10] | Potency [11]

COC(=O)C(C)(N)Cc1ccc(O)cc1 (stereo unspecified)
inactive: outcome [2] | Potency [4] | Potency [5] | Potency [17] | Potency [7] | outcome [15] | Potency [10] | Potency [11] | Potency [12]
active: Potency [14] 14.1 µM | Potency [8] 12.6 µM

Cc1cccc(C2CN(C)CCc3c2cc(O)c(O)c3Cl)c1 (stereo unspecified)
active: Potency [13] 7.94 µM | Potency [14] 8.91 µM | Potency [16] 8.91 µM | Potency [6] 11.2 µM | Potency [8] 7.08 µM | Potency [9] 12.6 µM
inactive: outcome [2] | Potency [4] | Potency [5] | Potency [17] | Potency [10] | Potency [11] | Potency [12]

CCCOC(=O)c1c(-c2ccccc2)nc(CC)c(C(=O)SCC)c1CCC
inactive: outcome [1] | outcome [2] | Potency [4] | Potency [5] | Potency [17] | Potency [10] | Potency [11]
active: Potency [13] 12.6 µM | Potency [14] 11.2 µM | Potency [6] 12.6 µM | Potency [8] 10 µM | Potency [9] 17.8 µM

CC1=C(C(=O)O)N2C(=O)[C@@H](NC(=O)C(N)C3=CCC=CC3)[C@H]2SC1 (stereo partly specified)
inactive: outcome [2] | Potency [4] | Potency [5] | Potency [17] | Potency [13] | Potency [14] | Potency [16] | Potency [6] | Potency [7] | Potency [8] | Potency [9] | Potency [10] | Potency [11]
